Data: PubChem BioAssay (NCATS)
Values without a mark were called inactive. Inconclusive results are not listed. Entries that show only a call come without a potency. Calls of active or inactive are those of the source. Unless noted, calls follow the shape of the dose curve; as a rule, active = well fitted curve in the direction sought with a large enough effect; inconclusive = small, poorly fitted or top-dose-only effect, or another doubt; inactive = no such curve, though single readings can be large; an effect the other way counts as inactive or inconclusive.

Assays:
[1] = target: Lysosomal acid glucosylceramidase (Homo sapiens) (UniProt P04062); assay: Glucocerebrosidase-p2 (AID 348; in the data active = potency below about 10 µM; also: potency is read from the fitted curve at half-maximal effect); settings: purified GBA, blue fluorogenic substrate, 40 min
Lysosomal acid glucosylceramidase (Homo sapiens), sequence (P04062 whole entry, looked up): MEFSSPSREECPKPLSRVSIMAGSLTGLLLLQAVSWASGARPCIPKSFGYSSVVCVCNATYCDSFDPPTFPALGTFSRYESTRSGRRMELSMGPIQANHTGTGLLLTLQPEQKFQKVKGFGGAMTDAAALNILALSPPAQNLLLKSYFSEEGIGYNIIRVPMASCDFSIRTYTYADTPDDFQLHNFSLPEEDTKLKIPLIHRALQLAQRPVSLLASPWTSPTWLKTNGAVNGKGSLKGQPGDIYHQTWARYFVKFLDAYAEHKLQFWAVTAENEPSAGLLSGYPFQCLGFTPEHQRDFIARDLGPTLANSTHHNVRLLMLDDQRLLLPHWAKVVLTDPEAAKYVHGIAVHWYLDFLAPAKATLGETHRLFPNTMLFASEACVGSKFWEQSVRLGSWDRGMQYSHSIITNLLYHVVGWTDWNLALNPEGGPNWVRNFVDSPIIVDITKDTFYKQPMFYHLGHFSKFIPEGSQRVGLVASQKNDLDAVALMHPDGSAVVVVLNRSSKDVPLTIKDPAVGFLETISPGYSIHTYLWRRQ
Outline: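 Normal human glucocerebrosidase (0.2 nM) with blue fluorogenic substrate (80 uM final) in citrate/phosphate pH 5.9 with 10mM sodium taurocholate, 0.01% tween-20; 40 min RT, NaOH/glycine stop; fluorescence Ex 365/Em 440; AC50 from a titration from 0.6 nM upwards.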

[2] = AP1 Signaling Pathway (AID 357; active = well fitted curve in either direction with a large enough effect, not every such curve was filed as active); settings: ME-180 AP-1-bla reporter, EGF-induced, beta-lactamase ratio, 5 h; at 7.69 µM (top of the series) unless noted
Outline: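 AP-1-bla ME-180 cells with beta-lactamase reporter under AP-1 response element, stimulated with EC50 EGF; compounds titrated, 5 hours at 37 degrees Celsius. CCF4 read at 460/530 nm ratio; positive and negative modulators judged by AC50.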

[3] = target: Cytochrome P450 1A2 (Homo sapiens) (UniProt P05177); assay: p450-cyp1a2 (AID 410; calls by dose curve; also: potency is read from the fitted curve at half-maximal effect); settings: recombinant CYP1A2, luciferin-ME demethylation, luminescence; series mostly up to 57 µM
Cytochrome P450 1A2 (Homo sapiens), sequence (P05177 whole entry, looked up): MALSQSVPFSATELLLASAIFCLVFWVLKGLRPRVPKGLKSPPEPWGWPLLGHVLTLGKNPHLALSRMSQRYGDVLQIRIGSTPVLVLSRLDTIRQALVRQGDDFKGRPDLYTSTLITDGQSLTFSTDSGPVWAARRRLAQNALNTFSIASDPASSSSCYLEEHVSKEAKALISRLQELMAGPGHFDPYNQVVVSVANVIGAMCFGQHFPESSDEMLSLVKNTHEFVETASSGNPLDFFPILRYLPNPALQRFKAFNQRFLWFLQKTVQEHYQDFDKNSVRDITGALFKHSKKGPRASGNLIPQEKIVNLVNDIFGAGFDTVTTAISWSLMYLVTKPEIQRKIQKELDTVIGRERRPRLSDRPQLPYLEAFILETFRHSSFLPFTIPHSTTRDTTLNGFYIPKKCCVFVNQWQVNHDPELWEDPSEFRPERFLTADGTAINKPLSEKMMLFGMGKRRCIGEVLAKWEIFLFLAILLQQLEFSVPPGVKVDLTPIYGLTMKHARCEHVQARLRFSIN
Outline: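 O-Demethylation of luciferin 6' methyl ether by human CYP1A2 is monitored as luciferase luminescence. Substrate sits at Km (100uM); enzyme is 20nM. Values are scaled to 57 uM furafylline as maximal inhibition.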

[4] = NFAT Signaling Pathway (AID 444; active = well fitted curve in either direction with a large enough effect, not every such curve was filed as active;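 also: carbachol stimulus at about its EC50 of 1 µM final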); settings: Jurkat NFAT-bla M1, carbachol, beta-lactamase ratio, 5 h; at 7.69 µM (top of the series) unless noted
Outline: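 Jurkat cells carrying an NFAT-driven β-lactamase reporter and co-transfected muscarinic M1 receptor were treated with compound plus carbachol (1 uM final, an EC50 level) for 5 h at 37 °C. CCF4 loading followed for 1 h at RT; 460/530 nm ratio gave %activity.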

[5] = target: Glucocorticoid receptor (Homo sapiens) (UniProt P04150); assay: GR-GFP Redistribution (AID 450;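 active = compounds whose dose series gives a full or clear partial fitted curve of increased nuclear translocation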; also: potency is read from the fitted curve at half-maximal effect); settings: U2OS GR-GFP nuclear translocation, laser cytometry, 2 h
Glucocorticoid receptor (Homo sapiens), sequence (P04150 whole entry, looked up, the tested form may be a part): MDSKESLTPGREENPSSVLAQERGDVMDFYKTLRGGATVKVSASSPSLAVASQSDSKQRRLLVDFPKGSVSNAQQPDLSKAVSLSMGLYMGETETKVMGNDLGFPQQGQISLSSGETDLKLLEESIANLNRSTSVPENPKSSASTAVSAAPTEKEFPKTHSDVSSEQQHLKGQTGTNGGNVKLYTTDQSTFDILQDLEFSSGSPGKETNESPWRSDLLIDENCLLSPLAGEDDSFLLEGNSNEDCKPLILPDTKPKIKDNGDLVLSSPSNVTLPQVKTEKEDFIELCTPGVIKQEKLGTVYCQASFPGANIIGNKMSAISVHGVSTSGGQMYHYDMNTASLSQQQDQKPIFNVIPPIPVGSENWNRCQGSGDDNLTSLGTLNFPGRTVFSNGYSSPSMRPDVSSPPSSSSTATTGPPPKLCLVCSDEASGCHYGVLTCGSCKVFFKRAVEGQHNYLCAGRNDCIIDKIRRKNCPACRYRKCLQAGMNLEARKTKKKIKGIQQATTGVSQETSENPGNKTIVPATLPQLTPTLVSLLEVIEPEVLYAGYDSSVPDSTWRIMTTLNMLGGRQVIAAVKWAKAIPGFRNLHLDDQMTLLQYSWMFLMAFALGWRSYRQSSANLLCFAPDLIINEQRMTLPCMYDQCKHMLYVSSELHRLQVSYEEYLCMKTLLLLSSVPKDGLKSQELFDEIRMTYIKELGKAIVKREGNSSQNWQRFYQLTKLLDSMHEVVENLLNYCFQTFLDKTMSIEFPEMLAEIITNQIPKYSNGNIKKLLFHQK

[6] = target: Glucocorticoid receptor (Homo sapiens) (UniProt P04150); assay: GR-EFC Redistribution (AID 451; calls by dose curve; also: potency is read from the fitted curve at half-maximal effect); settings: CHO-K1 GR-EFC translocation, beta-gal luminescence, 2 h
Outline: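 CHO-K1 cells stably expressing nuclear-localized β-gal enzyme acceptor and GR fused C-terminally to the enzyme donor fragment; ligand-driven nuclear translocation restores β-gal by complementation. Compounds titrated up to 46 uM final, 2 h at 37 °C; luminescence read.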

[7] = target: Mitogen-activated protein kinase 10 (Mus musculus) (UniProt Q61831); assay: JNK3 AlphaScreen Assay (AID 530; active = well fitted curve in either direction with a large enough effect, not every such curve was filed as active;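 also: kinase came from lysate of stimulated human HepG2 cells; signal reports phosphorylation of biotinylated GST-cJun 1-79 at Ser73 with 10 µM ATP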); settings: JNK3 lysate, c-Jun phosphorylation; series mostly up to 57.1 µM
Outline: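 Phosphorylation of biotinylated GST-cJun(1-79) at Ser73 is measured by AlphaScreen proximity luminescence. Enzyme is JNK3 in HepG2 lysates activated with interleukin-1beta and tumor necrosis factor alpha; ATP is 10 uM final.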

[8] = target: 3',5'-cyclic-AMP phosphodiesterase 4B (Homo sapiens) (UniProt Q07343); assay: qHTS Assay for Inhibitors of PDE-IV (AID 607; active = well fitted activation curve with a large enough effect in the main read-out, with a control signal flat, not every such curve was filed as active); settings: HEK293 ACTOne CNG channel cells, membrane potential fluorescence; series mostly up to 22.9 µM
3',5'-cyclic-AMP phosphodiesterase 4B (Homo sapiens), sequence (Q07343 whole entry, looked up): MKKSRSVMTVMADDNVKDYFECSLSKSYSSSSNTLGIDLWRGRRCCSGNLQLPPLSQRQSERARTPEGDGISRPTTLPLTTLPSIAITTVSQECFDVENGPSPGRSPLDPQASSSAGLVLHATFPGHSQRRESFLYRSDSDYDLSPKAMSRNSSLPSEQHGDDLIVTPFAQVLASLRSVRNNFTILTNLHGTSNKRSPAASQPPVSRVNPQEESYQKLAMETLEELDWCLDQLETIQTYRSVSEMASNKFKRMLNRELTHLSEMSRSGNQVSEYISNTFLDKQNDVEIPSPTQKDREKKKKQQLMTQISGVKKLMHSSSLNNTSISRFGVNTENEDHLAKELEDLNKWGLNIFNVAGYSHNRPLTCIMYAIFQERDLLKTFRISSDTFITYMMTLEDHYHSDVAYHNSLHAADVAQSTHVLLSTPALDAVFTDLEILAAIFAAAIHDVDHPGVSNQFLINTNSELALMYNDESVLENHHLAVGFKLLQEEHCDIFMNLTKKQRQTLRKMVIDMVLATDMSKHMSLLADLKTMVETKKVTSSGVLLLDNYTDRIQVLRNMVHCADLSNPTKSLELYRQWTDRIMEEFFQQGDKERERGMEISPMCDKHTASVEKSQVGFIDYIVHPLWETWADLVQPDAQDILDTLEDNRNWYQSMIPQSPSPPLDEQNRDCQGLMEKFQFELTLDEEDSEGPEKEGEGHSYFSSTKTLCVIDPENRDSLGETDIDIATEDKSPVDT
Outline: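 The readout is membrane depolarisation from a cAMP-sensing CNG channel, detected with a potential dye at ex 535/em 590. Cells were HEK293-derived (endogenous PDE-IV) at 1000 cells/well, titrated up to 22.9 uM final.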

[9] = target: Cytochrome P450 3A4 (Homo sapiens) (UniProt P08684); assay: qHTS Assay for Inhibitors and Substrates of Cytochrome P450 3A4 (AID 884); settings: recombinant CYP3A4, Luciferin-PPXE luminescence; series mostly up to 57.1 µM; also: nearly all actives have a fitted effect of over 50% in size; also: potency is read from the fitted curve at half-maximal effect
Cytochrome P450 3A4 (Homo sapiens), sequence (P08684 whole entry, looked up): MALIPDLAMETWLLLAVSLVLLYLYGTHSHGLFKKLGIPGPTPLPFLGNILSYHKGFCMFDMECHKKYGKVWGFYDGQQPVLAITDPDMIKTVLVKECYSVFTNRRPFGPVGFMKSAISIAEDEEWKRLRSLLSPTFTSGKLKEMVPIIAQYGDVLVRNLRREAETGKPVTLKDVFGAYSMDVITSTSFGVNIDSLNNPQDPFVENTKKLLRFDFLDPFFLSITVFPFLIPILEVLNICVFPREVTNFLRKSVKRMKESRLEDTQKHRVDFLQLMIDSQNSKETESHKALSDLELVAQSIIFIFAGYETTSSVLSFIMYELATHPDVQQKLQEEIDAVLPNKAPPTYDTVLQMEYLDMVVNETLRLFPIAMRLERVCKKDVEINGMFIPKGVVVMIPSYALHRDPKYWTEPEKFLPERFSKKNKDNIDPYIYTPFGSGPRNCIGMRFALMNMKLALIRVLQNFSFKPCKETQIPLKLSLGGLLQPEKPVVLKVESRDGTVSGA
Outline: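 Luminescent readout of luciferin produced by CYP3A4 (20 nM) dealkylation of Luciferin-PPXE, 25 uM (its KM). NADPH-driven reaction ran 60 min at RT after 10 min compound preincubation; data scaled to 57 uM ketoconazole as 100% inhibition.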

[10] = qHTS Assay for Identification of Small Molecule Agonists for Hypoxia Response Element Signaling Pathway (AID 914; active = well fitted activation curve with a large enough effect in the signal ratio, with a control signal flat, not every such curve was filed as active; the % refers to the signal ratio; also: potency is read from the fitted curve at half-maximal effect); settings: ME-180 HRE-bla reporter, beta-lactamase ratio, CoCl2, 17 h; activation: active compounds read high
Outline: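 Compounds in a titration series were added to ME-180 reporter cells alongside an EC50 level of CoCl2. After 17 hours, beta-lactamase activity was read as the 460nm/530nm emission ratio of CCF4, giving AC50 values.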

[11] = target: Dual specificity protein kinase CLK4 (Homo sapiens) (UniProt Q9HAZ1); assay: qHTS Assay for Inhibitors of CDC-like Kinase 4 (Kinase-Glo Assay) (AID 1770); settings: recombinant Clk4, Kinase-Glo ATP depletion luminescence; series mostly up to 66.7 µM; also: nearly all actives have a fitted effect of over 65% in size
Dual specificity protein kinase CLK4 (Homo sapiens), sequence (Q9HAZ1 whole entry, looked up): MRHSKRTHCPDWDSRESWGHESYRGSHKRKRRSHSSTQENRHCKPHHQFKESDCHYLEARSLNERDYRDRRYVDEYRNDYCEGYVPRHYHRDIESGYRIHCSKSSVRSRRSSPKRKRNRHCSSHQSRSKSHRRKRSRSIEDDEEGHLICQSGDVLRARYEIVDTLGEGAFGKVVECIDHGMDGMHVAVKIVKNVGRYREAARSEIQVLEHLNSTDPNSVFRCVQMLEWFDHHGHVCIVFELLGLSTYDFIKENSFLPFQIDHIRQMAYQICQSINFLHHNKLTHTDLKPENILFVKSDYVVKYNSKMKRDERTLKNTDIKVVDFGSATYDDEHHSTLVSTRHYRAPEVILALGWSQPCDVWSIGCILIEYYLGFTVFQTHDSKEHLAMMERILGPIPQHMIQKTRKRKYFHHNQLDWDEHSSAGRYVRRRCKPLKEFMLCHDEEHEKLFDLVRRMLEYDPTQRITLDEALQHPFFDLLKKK
Outline: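 25 nM Clk4 with 100 uM RS repeat peptide and 1 uM ATP (final) in Tris pH7.5, 10 mM MgCl2, 4.5 h at room temperature. Remaining ATP measured by Kinase-Glo luciferase luminescence.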

[12] = target: Dual specificity protein kinase CLK4 (Homo sapiens) (UniProt Q9HAZ1); assay: qHTS Assay for Inhibitors of CDC-like Kinase 4 (ADP-Glo Assay) (AID 1771); settings: recombinant CLK4, ADP-Glo luminescence; series mostly up to 80 µM; also: nearly all actives have a fitted effect of over 70% in size
Outline: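 Compounds are pin-transferred onto substrate mix (100 uM RS peptide, 1 uM ATP), then 25 nM Clk4 is added. After 1 hr at room temperature, ADP-Glo reagent runs 45 min, detection reagent 30 min, then luminescence is read.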

[13] = target: Dual specificity protein kinase CLK4 (Homo sapiens) (UniProt Q9HAZ1); assay: qHTS Assay for Inhibitors of CDC-like Kinase 4 (ADP-FP Assay) (AID 1795); settings: Transcreener ADP fluorescence polarization; series mostly up to 50 µM;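 also: recombinant human CLK4 phosphorylating RS repeat peptide at 1 µM ATP; nearly all actives have a fitted effect of over 60% in size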
Outline: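 Recombinant Clk4 (6.25 nM) phosphorylated 100 uM RS repeat peptide with 1 uM ATP in 25 mM Tris pH 7.5, 10 mM MgCl2, 0.5 mM EGTA, 2.5 mM DTT, 0.01% Triton X-100 for 1 h. ADP was detected by Transcreener ADP2 competitive fluorescence polarization after 30 min at room temperature.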

[14] = Primary qHTS for small molecule stabilizers of the endoplasmic reticulum resident proteome: Secreted ER Calcium Modulated Protein (SERCaMP) assay (AID 1508630); settings: SH-SY5Y GLuc-SERCaMP (Gaussia luciferase released on ER calcium loss) secretion, thapsigargin, luminescence; series mostly up to 38.4 µM
Outline: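 The SH-SY5Y reporter protocol was run at 3 concentrations up to 38.3 uM (primary) or 11 concentrations (follow-up): 16 h compound, 100 nM thapsigargin for 4 h, then extracellular luciferase luminescence.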

[15] = Stat Signaling Pathway (AID 446; active = well fitted curve in either direction with a large enough effect, not every such curve was filed as active;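 also: ME-180 cervical cancer cells given 40 pM IL-6 alongside compound; SIE-controlled beta-lactamase reporter measured as 460/530 nm FRET emission ratio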); settings: ME-180 (cervical carcinoma) SIE beta-lactamase reporter, IL-6 stimulated, 5 h; at 7.69 µM (top of the series) unless noted
Outline: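 Emission at 460 and 530 nm (excitation 405 nm) reports SIE-controlled beta-lactamase in ME-180 cells. Cells received compound with 40 pM IL-6 for 5 hrs at 37 C; data scaled between 300 pM IL-6 and 125 nM JAK-inhibitor controls.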

[16] = target: Cytochrome P450 3A4 (Homo sapiens) (UniProt P08684); assay: qHTS Assay for Activators of Cytochrome P450 3A4 (AID 885); settings: recombinant CYP3A4, Luciferin-PPXE luminescence, 60 min; series mostly up to 57.1 µM; also: nearly all actives have a fitted effect of over 65% in size
Outline: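 Activators are scored by enhanced luminescence from CYP3A4 conversion of luciferin-PPXE (25uM, equal to KM) to luciferin, after 60 min at RT with an NADPH-regenerating system.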

[17] = target: Ubiquitin carboxyl-terminal hydrolase 1 (Homo sapiens) (UniProt O94782); assay: Inhibitors of USP1/UAF1: Pilot qHTS (AID 504865); settings: purified USP1/UAF1, Ub-rhodamine cleavage fluorescence; series mostly up to 54.9 µM;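 also: rhodamine fluorescence freed from ubiquitin-rhodamine substrate followed over time; top concentration of the series differs between compounds; nearly all actives have a fitted effect of over 35% in size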
Ubiquitin carboxyl-terminal hydrolase 1 (Homo sapiens), sequence (O94782 whole entry, looked up): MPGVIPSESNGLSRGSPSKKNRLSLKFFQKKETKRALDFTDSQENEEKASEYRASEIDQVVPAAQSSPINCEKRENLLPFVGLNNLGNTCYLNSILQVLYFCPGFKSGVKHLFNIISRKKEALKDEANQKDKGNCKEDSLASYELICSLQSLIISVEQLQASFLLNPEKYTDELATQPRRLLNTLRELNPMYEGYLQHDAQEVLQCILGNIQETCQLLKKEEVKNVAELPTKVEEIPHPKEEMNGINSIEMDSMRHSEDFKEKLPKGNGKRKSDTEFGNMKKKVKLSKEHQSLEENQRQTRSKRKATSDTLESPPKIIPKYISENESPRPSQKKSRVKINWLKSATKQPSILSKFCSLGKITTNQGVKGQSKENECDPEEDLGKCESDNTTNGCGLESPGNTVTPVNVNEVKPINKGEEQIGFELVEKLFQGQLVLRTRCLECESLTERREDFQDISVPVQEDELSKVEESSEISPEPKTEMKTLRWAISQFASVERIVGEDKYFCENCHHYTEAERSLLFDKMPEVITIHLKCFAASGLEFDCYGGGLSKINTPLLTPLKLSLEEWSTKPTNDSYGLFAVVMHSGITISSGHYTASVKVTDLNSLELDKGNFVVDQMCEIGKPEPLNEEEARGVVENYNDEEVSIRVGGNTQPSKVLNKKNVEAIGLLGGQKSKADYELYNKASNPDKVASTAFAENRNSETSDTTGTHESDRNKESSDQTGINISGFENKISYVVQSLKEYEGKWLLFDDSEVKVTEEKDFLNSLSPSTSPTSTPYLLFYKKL
Outline: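 USP1/UAF1 complex at 1 nM preincubated 15 min at room temperature with compound, then Ub-Rho substrate added at 150 nM final. Fluorescence (480/540 nm) read kinetically in 50 mM HEPES pH 7.8, 0.5 mM EDTA, 1 mM TCEP, 0.1 mg/ml BSA, 0.01% Tween-20.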

| SMILES | Potency [1] [µM] | activity change, negative = inhibition [2] | Potency [3] | activity change, negative = inhibition [4] | Potency [5] [µM] | Potency [6] [µM] | Potency [7] | Potency [8] | Potency [9] | Potency [10] | Potency [11] | Potency [12] | Potency [13] | outcome [14] | activity, negative = inhibition [15] [%] | Potency [16] | Potency [17] |
| --- | --- | --- | --- | --- | --- | --- | --- | --- | --- | --- | --- | --- | --- | --- | --- | --- | --- |
| CN(C)c1ncc2nc(-c3ccc(Cl)cc3)c(=O)n(Cc3ccc(F)cc3)c2n1 | > 11.4 | 115% [activator] (active) | 5.01 µM (active) | 137% [activator] (active) | > 9.22 | > 46 | inactive | inactive | inactive | 1.26 µM (active) | inactive | inactive | inactive | inactive |  |  |  |
| COc1ccc(CNc2nc(-c3cccc(C#N)c3)nc3ccccc23)c(OC)c1 | > 11.4 | -19.2% | 2.51 µM (active) |  | > 46 | > 46 | inactive |  | 2.51 µM (active) |  | inactive | inactive | inactive | inactive | -10.1 | inactive | inactive |
| COc1ccccc1CNc1ccnc(-c2ccccc2CN(C)C)n1 | > 11.4 | -7.71% |  | -25.2% | > 46 | > 46 | inactive |  |  |  | inactive | inactive | inactive | inactive | 3.25 |  | inactive |
| FC(F)(F)c1ccccc1-c1cncnc1NCc1cccs1 | > 11.4 | 10.5% | 20 µM (active) |  | > 46 | > 46 | inactive |  | 0.251 µM (active) |  | inactive | inactive | inactive | inactive |  | inactive | inactive |
| CN(C)c1ncc2nc(CCc3ccccc3)c(=O)n(C3CC3)c2n1 | > 11.4 | 1.45% | 3.16 µM (active) |  | > 9.22 | > 46 | inactive |  |  |  | inactive | inactive | inactive | inactive | -4.87 | inactive | inactive |
| O=c1c(-c2ccc(Cl)cc2)nc2cnc(Nc3ccccc3)nc2n1C[C@H]1CCCO1 | > 11.4 | -8.65% | 12.6 µM (active) | -7.53% | > 9.22 | > 46 | inactive |  |  | 0.126 µM (active) | inactive | inactive | inactive | inactive |  |  | inactive |
| Cc1cnc(CNc2nc(-c3c(C)noc3C)nc3ccccc23)cn1 | > 11.4 | 9.21% |  | 15% | > 46 | > 46 | inactive |  |  |  | inactive | inactive | inactive | inactive | -4.92 |  | inactive |
